CHT allo act – allosterically activates the human high affinity choline transporter; Q9GZV3; CHT-expressing cells, membrane potential dye, choline EC20; stronger effect = higher value; LV-AA mutant CHT in HEK293 cells; B-score at 10 µM; 310,000 tested, 0.49% active; AID 488977;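 active = initial fluorescence not abnormally high and integrated response B-score, plate-corrected, over 3 SD above library mean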
CHT block – inhibitors of human choline transporter CHT; 310,000 tested, 0.86% active; CHT-expressing cells, membrane potential dye, choline response; stronger effect = lower value; B-score at 10 µM; Q9GZV3; AID 488975;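 active = B-score over 3 SD under the library average, and starting fluorescence ratio not unusually high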;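 note: choline stimulus applied at its EC90 after an EC20 pre-addition; B-score computed on integrated fluorescence ratio after choline addition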
AI-2 QS modul – modulators of Vibrio harveyi AI-2 quorum sensing system; Vibrio harveyi JMH597 AI-2 luminescence/OD600 ratio, 9 h; stronger effect = lower value; strain lacks LuxN and CqsS sensors; 0 = neutral-control median; activity change, % at 7.5 µM; 300,000 tested, 0.4% active; AID 2094; in the data active = activity change below about -75%, passing the limit was not always enough;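 note: luminescence divided by OD600 gain over 9 h not by final OD600 alone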
HIF act – HIF pathway transcriptional activation; U2OS HRE-luciferase reporter, luminescence; normalized: DMSO 0%, desferrioxamine 100%; activation, % at 7.5 µM (by protocol); 300,000 tested, 0.32% active;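 active = mean activation of at least 10% of the iron chelator positive control signal, with at least half of replicates also reaching 10%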
VLA-4 inh – inhibition in a human VLA-4 binding assay | P13612 | VLA-4 expressing cells, ligand binding flow cytometry | inhibition, % (about 7 µM as worked out from the volumes in the protocol) | 330,000 tested, 0.2% active | AID 2557; in the data active = inhibition above about 50%
Platelet DG rel – platelet dense granule release activity | human platelet-rich plasma, SFLLRN dense granule ATP release, luminescence | inhibition, %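 (compounds screened at 7.5 µM in platelet-rich plasma)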 | 300,000 tested, 0.22% active | AID 1663;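 active = mean replicate score, as percent of positive control, at or above 50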
CHT block conf – human CHT inhibition, confirmatory screen | shares compounds with CHT block | CHT activity remaining % of control (stronger effect = lower value), % at 10 µM | CHT-expressing cells, choline membrane potential dye; LV-to-AA substituted CHT, HEK293 cells | 2,400 tested, 70% active;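 active = choline transporter activity left, mean of duplicates at 10 µM, below buffer-only control mean minus 3 SD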;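 note: depolarization triggered by choline at its EC90 following an EC20 pre-addition; 0% = hemicholinium-3 full block and 100% = buffer-only control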
HEK293 MPD ctr – activity in parental HEK293 cells lacking CHT; membrane potential dye, choline response; active = decrease or increase beyond buffer ±3SD; membrane potential ratio readout (active if shifted either direction beyond buffer ±3SD; no single direction) at 10 µM; shares compounds with CHT block; 2,400 tested, 4% active;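 note: parental cells lack the transporter so any hit is non-specific; ratio is peak minus trough fluorescence over baseline after EC90 choline challenge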
* hit, by the source's call; i = inactive; . = no result given. Compounds with a hit are over-represented: about 2.2% of the library has one in this group of screens.

SMILES	CHT allo act	CHT block	AI-2 QS modul	HIF act	VLA-4 inh	Platelet DG rel	CHT block conf	HEK293 MPD ctr
CSc1ccc(C(=O)C2CCCN(C(=O)c3ccsc3)C2)cc1 (stereo not drawn)	i	-5.2*	2	0	-4	0	69%*	i
Fc1ccc(Nc2nnc(C(F)(F)F)s2)cc1Cl	i	-5.2*	21	0	-6	0	51%*	i
Cc1ccc(NC(=O)CSCC(=O)NC2=NCCS2)cc1	.	.	.	.	1	.	.	.
Cc1nn(C)c2ncc(C(N)=O)c(Oc3cccnc3)c12	i	i	10	0	9	-3	.	.
COc1ccccc1CNC(=O)Cn1ccsc1=N	i	i	18	0	-14	1	.	.
CC1Cc2ccccc2N1C(=O)COC(=O)c1ccc(O)cc1 (stereo not drawn)	i	-5.5*	16	0	5	-3	52%*	i
COc1ccc(C)cc1NC(=O)CN1CCN(c2ccccc2F)CC1	i	-5*	.	.	7	.	i	i
O=C(c1cccc(OC2CCN(Cc3ccc(F)cc3Cl)CC2)c1)N1CCCC1	i	-5.4*	21	0	-9	-7	36%*	i
COc1ccc(-n2c(=O)c(CCC(=O)N(C)Cc3ccccc3C)nc3ccccc32)cc1	i	i	-12	-1	-94	13	.	.
Cc1cccc(NC(=S)NCCN2CCOCC2)c1	i	i	12	0	-10	1	.	.
CN(C)CCCn1c(=O)n(CCc2ccccc2)c(=O)c2c3c(sc21)CCCCC3	i	-7.8*	.	0	5	1	31%*	i
O=C(c1cn(-c2ccccc2)nc1-c1ccc(Cl)cc1)N1CCOCC1	i	-5.6*	16	0	-18	4	59%*	i
O=C(NNc1ccc(C(F)(F)F)cc1[N+](=O)[O-])c1ccc(NS(=O)(=O)c2ccc(F)cc2)cc1	i	-10*	9	-1	-3	-4	52%*	i
COc1cccc(NC(=S)N(Cc2ccc(C(=O)O)cc2)Cc2ccc(OC)c(OC)c2)c1	i	-6.4*	21	1	21	-3	51%*	i
COc1cscc1C(=O)O	i	i	19	0	4	5	.	.
CC(CCc1ccccc1)NC(=O)c1ccc2nc(N3CCOCC3)sc2c1 (stereo not drawn)	i	i	-8	-1	9	-1	.	.
COc1ccc(C(=O)C2CCCN(C(=O)CCc3scnc3C)C2)c(C)c1 (stereo not drawn)	i	i	8	0	9	-2	.	.
O=C(Nc1nnc(CCc2ccccc2)s1)c1cccc(F)c1	i	i	40	-3	7	4	.	.
COc1cc(CCC(=O)N2CCN(c3cccc(C)c3C)CC2)cc(OC)c1OC	i	i	1	0	10	-4	.	.
CCCCn1c(N)c(N(Cc2ccccc2OC)C(=O)C(C)Oc2ccc(F)cc2)c(=O)[nH]c1=O (stereo not drawn)	i	i	-2	-2	1	-2	.	.
Cc1ccc(C(=O)CSc2n[nH]c(-c3ccco3)n2)cc1C	i	-5.1*	15	0	2	19	50%*	i
C[N+](C)=C1SCC(C)(/C=N/O)S1 (stereo not drawn)	i	i	5	0	14	12	.	.
CCC(C)Nc1nc2c(c(=O)[nH]c(=O)n2C)n1CCC(C)C (stereo not drawn)	i	-8.3*	32	0	-2	-4	i	i
CCCCCNC(=O)c1ccc2c(=O)[nH]c3c(C(=O)NCC4CCCO4)sc(=S)n3c2c1 (stereo not drawn)	i	-7.8*	22	0	-28	2	35%*	i

High-throughput results: PubChem, several laboratories
